# Bioassay records (PubChem)
# KCNQ2 pot = potentiators of rat KCNQ2 potassium channel. Potassium voltage-gated channel subfamily KQT member 2 (Rattus norvegicus), O88943. CHO-K1 KCNQ2, FluxOR thallium flux fluorescence; active compounds read high. B-score at 10 µM. hit rate 0.54% among 310,000. AID 2239, 2010;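 active = fluorescence ratio B-score at least 3 SD of library B-scores, with initial fluorescence B-score within 3 of them, cut at about 5.3 in these data; same plate scores as AID 2156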;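 also: B-score of peak minus minimum over baseline fluorescence ratio after K+ and Tl+ stimulus; positive B-score means potentiation of KCNQ2 with more thallium influx and brighter signal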
# KCNQ2 inh = rat KCNQ2 potassium channel inhibitors, primary screen, cell-based, CHO-K1, FluxOR thallium flux, B-score; 20 min; active compounds read low; hit rate 1.1% among 310,000; B-score at 10 µM;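 active = fluorescence ratio B-score at most minus 3 library SDs, with starting brightness B-score within 2 library SDs, cut at about -5.5 in these data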
# Kir21 conf inh = mouse Kir2.1 channel blockers, retest, confirmation, cell-based, FluxOR thallium flux, duplicate; Tl flux remaining, % of negative control (active compounds read low), % at 10 µM; Kir2.1-expressing cells, FluxOR thallium flux fluorescence; active compounds read low; hit rate 41% among 2,300; shares compounds with KCNQ2 pot;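 active = Primary-screen hit whose thallium flux fell at least 3 control SD below untreated wells in both duplicates, with normal baseline fluorescence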;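 also: 0% = blank wells without stimulus and 100% = stimulated no-compound controls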
# HEK293 ctr = parental HEK293 activity in Kir2.1 inhibitor counter-screen | shares compounds with KCNQ2 pot | parental HEK293 cells, FluxOR thallium flux fluorescence; 0% = unstimulated blank wells | FluxOR signal as % of negative control (100 = no effect), % at 10 µM | hit rate 19% among 2,300;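 active = dye signal at least 3 control SD above or below untreated wells in both duplicates, raw fluorescence within 3, either direction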;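 also: percent is based on the flux ratio of peak minus minimum fluorescence over baseline F0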
# CHO-K1 ctr = nonspecific thallium flux increase in parental CHO-K1, confirmation, counter-screen for KCNQ2 potentiator project, cell-based, FluxOR thallium flux, duplicate; shares compounds with KCNQ2 pot; parental CHO-K1 cells, FluxOR thallium flux fluorescence; zero = vehicle mean+3SD, 100% = vehicle-minus-blank window; activity increase over 3SD of controls, % at 10 µM; hit rate 43% among 1,200;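 active = signal rise of at least 3 SD above the untreated control mean, in both duplicate wells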;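 also: counter screen of KCNQ2 potentiator hits so any rise reflects channel-independent effects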
# KCNQ1 sel pot = human KCNQ1 channel potentiation off-target, confirmation, selectivity assay for KCNQ2 potentiator project, cell-based, CHO, FluxOR thallium flux; shares compounds with KCNQ2 pot; CHO KCNQ1 stable, FluxOR thallium flux fluorescence; beyond 3SD, as % of vehicle-control signal; activation over 3SD threshold, % at 10 µM; hit rate 28% among 1,200; AID 2283, 2010;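 active = fluorescence ratio rise of at least 3 SD of vehicle wells above their mean, in both replicate wells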;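 also: 0% = vehicle mean plus 3 SD and 100% = vehicle minus unstimulated blank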
# Target sequence (P51787 whole entry, looked up): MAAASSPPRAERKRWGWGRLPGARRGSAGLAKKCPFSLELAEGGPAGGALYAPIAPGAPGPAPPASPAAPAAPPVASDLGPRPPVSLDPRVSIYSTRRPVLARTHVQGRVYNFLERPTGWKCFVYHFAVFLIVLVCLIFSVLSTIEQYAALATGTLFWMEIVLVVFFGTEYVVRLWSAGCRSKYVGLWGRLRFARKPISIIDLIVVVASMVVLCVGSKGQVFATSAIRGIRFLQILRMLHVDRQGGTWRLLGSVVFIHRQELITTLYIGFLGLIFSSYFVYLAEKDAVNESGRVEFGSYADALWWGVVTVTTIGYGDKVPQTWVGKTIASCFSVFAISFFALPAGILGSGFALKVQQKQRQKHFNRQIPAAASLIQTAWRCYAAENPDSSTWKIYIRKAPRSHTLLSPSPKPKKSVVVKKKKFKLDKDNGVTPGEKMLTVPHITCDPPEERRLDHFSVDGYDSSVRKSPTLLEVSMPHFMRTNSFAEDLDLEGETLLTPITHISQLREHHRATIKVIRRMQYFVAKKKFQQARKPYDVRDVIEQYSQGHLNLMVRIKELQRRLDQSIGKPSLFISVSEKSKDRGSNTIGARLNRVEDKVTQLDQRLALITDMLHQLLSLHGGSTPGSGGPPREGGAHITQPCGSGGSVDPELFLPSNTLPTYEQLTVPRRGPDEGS
# KCNQ2 pot confirm = rat KCNQ2 channel potentiators, confirmation, cell-based, CHO, FluxOR thallium flux, duplicate. shares compounds with KCNQ2 pot. CHO-KCNQ2 cells, FluxOR thallium flux fluorescence. potentiation, less the hit threshold, % at 10 µM. hit rate 68% among 1,200. AID 2287, 2010;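 active = fluorescence ratio rising 3 SD or more over the vehicle control mean in both replicates, plus primary screen hit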;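 also: peak minus minimum thallium fluorescence divided by baseline after K/Tl stimulus; 0% = vehicle mean plus 3 SD and 100% = vehicle minus unstimulated blank difference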
# Kir2-1 sel = mouse Kir2.1 channel activation off-target, confirmation, selectivity assay for KCNQ2 potentiator project, cell-based, HEK293, FluxOR thallium flux | shares compounds with KCNQ2 pot | HEK293 Kir2.1, FluxOR thallium flux fluorescence | activity over 3SD threshold, % at 10 µM | hit rate 2% among 1,200 | AID 2345, 2010;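 active = fluorescence ratio rise of at least 3 SD above the vehicle-control mean, seen in both replicates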;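 also: 0% = vehicle mean plus 3 SD and 100% = vehicle minus no-stimulus blank window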
# KCNQ2 W236L MoA = potentiators of retigabine-insensitive KCNQ2 W236L, mechanism study for KCNQ2 potentiator project, cell-based, rat KCNQ2 W236L, CHO, automated patch clamp | current increase over 3SD of negative controls (%), active compounds read high, % at 25 µM | hit rate 10% among 940 | automated patch clamp current | shares compounds with KCNQ2 pot;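 active = current increase at least 3 SD of the untreated controls above them in both duplicate recordings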
# An asterisk follows results filed as active; i = inactive; . = no result given. In the library only some 1.6% were active in any assay of this set; here they are far more common.
SMILES,KCNQ2 pot,KCNQ2 inh,Kir21 conf inh,HEK293 ctr,others
CCCNC(=O)c1nn2cc(Br)cnc2c1Br,0.03,i,.,.,
C/C(=N\OCc1nc2ccccc2c(=O)n1/N=C/c1cc([N+](=O)[O-])ccc1O)c1ccccc1,2.1,i,.,.,
CCCCCCCCCC[n+]1cccc2c3ccccc3ccc21,.,i,7.5%*,i,
O=c1[nH]nc(N2CCOCC2)c(=O)[nH]1,.,i,.,.,
C/C(N)=C(/C#N)C(=O)CSc1nc2ccccc2c(=O)n1Cc1ccc(F)cc1,5.5*,i,i,167%*,CHO-K1 ctr=-8;KCNQ1 sel pot=16*;KCNQ2 pot confirm=3.4*;Kir2-1 sel=-37;KCNQ2 W236L MoA=i
CCOc1ccc(CN(C)CC(O)COC(c2ccc(OC)cc2)c2ccc(OC)cc2)cc1 (configuration not stated),.,i,58%*,i,
COCCn1c(=S)[nH]c2sc3c(c2c1=O)CCCC3,10*,i,i,326%*,CHO-K1 ctr=-24;KCNQ1 sel pot=35*;KCNQ2 pot confirm=34*;Kir2-1 sel=-8;KCNQ2 W236L MoA=i
CCN(CC)c1ccc(/C=N/NC(=O)OC(C)(C)C)cc1,.,i,.,.,
O=C(CSc1nc(O)cc(=O)n1-c1ccccc1)Nc1ccc2c3c(cccc13)CC2,3.3,i,.,.,
COc1ccc(C2C(C#N)=C3NC(=O)c4c(sc5c4CCCCC5)N3C3=C2C(=O)CC(C)(C)C3)cc1 (configuration not stated),13*,i,i,i,CHO-K1 ctr=70*;KCNQ1 sel pot=-4;KCNQ2 pot confirm=15*;Kir2-1 sel=-23;KCNQ2 W236L MoA=i
N#CC1=C(N)NC(SCC(=O)c2ccc(Cl)cc2)=C(C#N)C12CCCC2,.,i,.,.,
O=C(Nc1ccnn1C1CCN(Cc2cccc(F)c2F)CC1)C1CCCC1,.,i,.,.,
COc1ccc2cc3c(nc2c1)OCC3,.,i,.,.,
CCCSc1nc2cc(C)c(C)cc2n1CC(C)O (configuration not stated),.,i,.,.,
O=C(Nc1ccccc1)O[C@@H]1C[C@H]2CCC(=O)N3CC[C@@H](C1)[C@@H]23,1.1,i,.,.,
O=C(NN=C(Cc1ccccc1)Cc1ccccc1)c1ccccc1O,1.4,i,.,.,
CC(=O)Oc1ccc2c3c(c(=O)oc2c1)CCCC3,0.71,i,.,.,
CCOC(=O)C1CCCN(c2c(C(=O)c3ccccc3)cnc3ccccc23)C1 (configuration not stated),.,i,.,.,
Cc1cccc(C(=O)Nc2ccc(C(=O)/C=C/c3cccnc3)cc2)c1,.,i,.,.,
O=C(NCc1cccnc1)/C(=C\c1ccc(-c2ccc(Br)cc2)o1)S(=O)(=O)c1ccccc1,.,i,.,.,
S=c1nc[nH]c2c1sc1nc(N3CCOCC3)c3c(c12)CCCC3,12*,i,i,270%*,CHO-K1 ctr=36*;KCNQ1 sel pot=-19;KCNQ2 pot confirm=60*;Kir2-1 sel=-10;KCNQ2 W236L MoA=i
O=C(CSc1nc2ccccc2c(=O)n1CC1CCCCC1)N1CCOCC1,.,i,.,.,
COc1ccc(C[C@H]2CN3C(=NC[C@@H]3C(C)C)N2C[C@H](C)NC(=O)c2ccc(C)c(Br)c2)cc1,.,i,55%*,i,
CCN(CC1COc2ccccc2O1)C(=S)Nc1ccc(F)cc1 (configuration not stated),1.7,i,.,.,
Cc1cc(C)n(CCCNC(=O)c2ccc(C)c(S(=O)(=O)N3CCOCC3)c2)n1,0.61,i,.,.,
SMILES,KCNQ2 pot,KCNQ2 inh,Kir21 conf inh,HEK293 ctr,others
OCC1(CCOc2ccccc2)CCN(Cc2ccc(OC(F)F)cc2)CC1,.,i,.,.,
COCCNC(=O)/C(C#N)=C/c1cccc(/C=C(\C#N)C(=O)NCCOC)c1,9.3*,i,i,i,CHO-K1 ctr=-7;KCNQ1 sel pot=2.5*;KCNQ2 pot confirm=1.3*;Kir2-1 sel=-30;KCNQ2 W236L MoA=9.2%*
CC1CC(C(=O)Nc2ccccc2)C(=O)O1 (configuration not stated),0.69,i,.,.,
COc1ccccc1-n1c(=O)c(C#N)c(-c2ccc([N+](=O)[O-])cc2)c2cc(C(=O)c3ccccc3O)cnc21,.,i,.,.,
Cc1ccc(COc2cccc3c2CCN(Cc2ccc(F)cc2)C3=O)cc1,.,i,.,.,
Oc1ccc(CN2CCc3ccccc3C2)c2cccnc12,13*,i,32%*,i,CHO-K1 ctr=44*;KCNQ1 sel pot=-19;KCNQ2 pot confirm=1.3*;Kir2-1 sel=-100;KCNQ2 W236L MoA=i
Cc1cccc(C)c1NC(=S)NC(=O)c1ccc(Br)o1,14*,i,i,i,CHO-K1 ctr=0.9*;KCNQ1 sel pot=-20;KCNQ2 pot confirm=60*;Kir2-1 sel=-21;KCNQ2 W236L MoA=i
Cc1occc1C(=O)Nc1ccccc1NC(=O)c1ccoc1C,0.04,i,.,.,
CC(=O)CSc1ncnc2sc3c(c12)CCC(C)C3 (configuration not stated),15*,i,i,455%*,CHO-K1 ctr=1.6*;KCNQ1 sel pot=-2;KCNQ2 pot confirm=93*;Kir2-1 sel=0;KCNQ2 W236L MoA=i
FC(F)(F)c1cc(C(F)(F)F)c2ccc(N3CCN(c4ccc(Cl)cc4)CC3)nc2n1,1.8,i,.,.,
COc1ccc(/C=C/c2cc(=O)c3cc(Cl)ccc3o2)cc1,.,i,i,i,
CCCCOc1ccc(Br)cc1/C(C)=N/NC1=NCCN1,.,i,i,i,
CCn1nc(C(=O)Nc2ccc3nc(C)sc3c2)c2ccccc2c1=O,1.2,i,.,.,
O=C(OCc1nnc(-c2ccccc2)o1)c1ccc(-n2cnnn2)cc1,0.35,i,.,.,
C=CCSC1=N/C(=C\c2ccc3c(c2)OCO3)C(=O)S1,0.47,i,.,.,
COc1ccc2nc(N=NC3=C(O)CC(C)(C)CC3=O)sc2c1,0.64,i,.,.,
Cc1cc(C)c2nc(NNC(=O)c3ccc(S(=O)(=O)N4CC(C)CC(C)C4)cc3)sc2c1 (configuration not stated),5.8*,i,i,i,CHO-K1 ctr=61*;KCNQ1 sel pot=-11;KCNQ2 pot confirm=-22;Kir2-1 sel=-29
COc1ccc(Cl)c(N2CCN(CCCNC(=O)Nc3ccc(C)cc3)CC2)c1,.,i,70%*,i,
